Laboratory results taken from PubChem BioAssay (NCI).
This is part of a sample that, as a whole, favours compounds with a hit. Of some 83,000 tested, about 20% had one in any assay.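 Compound tested at a single concentration for 48 hours in 96-well plates; a percent growth value below 10 was scored as active.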 The source made the active and inactive calls.

Each compound was assayed on MDA-MB-468 breast (assay: NCI-60 one-dose screen, 48 h (100 = growth as untreated, 0 = no growth, -100 = all killed)). Details: 10 µM unless noted.

| Structure (SMILES) | growth |
| --- | --- |
| CS(=O)(=O)c1nccc(-c2c(-c3ccc(F)c(OCc4ccc(F)cc4)c3)nc3sccn23)n1 | -37.2% (active) |
| Cc1ccc(N=NC2C(=O)N(c3ccc(Cl)cc3)N(c3ccc(Cl)cc3)C2=O)cc1 | 107% (inactive) |
| CN1CCN(c2ccc(Nc3nc(NCCCNS(=O)(=O)c4cccc(F)c4)c4sccc4n3)cc2)CC1 | -5.96% (active) |
| COc1ccccc1NC(=O)COc1ccc(/C=C2/Oc3cc4occc4c(OC)c3C2=O)cc1OC | 102% (inactive) |
| CCOC(=O)C(C(C)=O)c1nc2sc3cc(Cl)c(Cl)cc3n2c(=O)c1C#N (configuration not stated) | 89.5% (inactive) |
| Cc1c(O)c(O)cc2c3c(oc12)CC(c1ccc2c(c1)OCO2)CC3=O (configuration not stated) | 93.2% (inactive) |
| O=C(OCC1CC2(Cl)C(Cl)=C(Cl)C1(Cl)C2(Cl)Cl)C1C(C(=O)OCC2CC3(Cl)C(Cl)=C(Cl)C2(Cl)C3(Cl)Cl)C2(Cl)C(Cl)=C(Cl)C1(Cl)C2(Cl)Cl (configuration not stated) | 107% (inactive) |
| CCNC(=O)Oc1ccc(/C(=C(/C)Cc2ccc(OC)cc2)c2ccc(OCCN3CCCCCC3)cc2)cc1 | 51.8% (inactive) |
| N=C(N)c1ccc(-c2ccc(-c3cc(Cl)cc(Cl)c3)o2)nc1 | -73.9% (active) |
| COc1cc2cc(Oc3ccc(NC(=O)Nc4cc(C(F)(F)F)cc(C(F)(F)F)c4)cc3)c(C)nc2cc1OCCN(C)C | 100% (inactive) |
| C#CCOc1ccc(C2=NN(C)C3N=C(Cl)c4ncn(C)c4N23)cc1OCC#C (configuration not stated) | 86.3% (inactive) |
| CN1CCN(c2cc(Nc3cc(C4CC4)[nH]n3)nc(Nc3ccc(CC(=O)NCc4cccc(F)c4)cc3)n2)CC1 | 98.8% (inactive) |
